The campaign covered roughly 340,000 compounds. About 2,100 (0.62%) were called active.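 Rule for the calls: active = first-screen hits whose inhibition reached a set limit at any dose in the follow-up dose series; inconclusive = inhibition above the set first-screen limit but never retested; inactive = the rest.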 A selection follows. Entries with a potency or affinity are not part of this list.

For this assay, the target named is Rac GTPase-activating protein 1 (Homo sapiens) (UniProt Q9H0H5). In words: MgcRacGAP GTPase-activating activity inhibitors, confirmation, biochemical, ADP Hunter fluorescence, primary and confirmatory (AID 624330).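 Note: fluorescence reports GDP produced by GAP-driven GTP hydrolysis.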 Particulars: MgcRacGAP-stimulated Rac1 GTP hydrolysis, at 30 µM, hits give high values, GST-tagged Rac1 F28L mutant substrate.
Rac GTPase-activating protein 1 (Homo sapiens), sequence (Q9H0H5 whole entry, looked up): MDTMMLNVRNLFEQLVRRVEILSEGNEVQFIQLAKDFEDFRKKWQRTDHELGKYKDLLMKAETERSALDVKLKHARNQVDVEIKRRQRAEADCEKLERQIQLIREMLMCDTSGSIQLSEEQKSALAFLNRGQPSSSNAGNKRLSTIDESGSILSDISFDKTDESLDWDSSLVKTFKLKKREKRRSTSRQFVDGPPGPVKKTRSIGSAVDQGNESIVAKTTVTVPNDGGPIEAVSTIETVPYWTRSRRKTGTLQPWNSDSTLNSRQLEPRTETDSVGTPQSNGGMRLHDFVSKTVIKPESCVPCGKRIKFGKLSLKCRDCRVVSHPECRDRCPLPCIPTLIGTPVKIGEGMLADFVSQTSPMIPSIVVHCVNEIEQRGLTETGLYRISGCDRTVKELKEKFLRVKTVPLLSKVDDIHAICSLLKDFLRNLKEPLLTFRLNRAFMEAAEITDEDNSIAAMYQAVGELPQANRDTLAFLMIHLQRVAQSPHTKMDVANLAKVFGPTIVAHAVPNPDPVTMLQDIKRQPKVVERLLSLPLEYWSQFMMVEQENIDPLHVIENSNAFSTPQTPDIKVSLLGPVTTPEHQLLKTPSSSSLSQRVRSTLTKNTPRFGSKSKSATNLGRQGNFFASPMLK
Usually inhibition stands for the relative decrease from the control value, in per cent. As to `Cc1ccc(C(=O)NCC(=O)Nc2ncccc2C)s1`, the inhibition is -8.48% (inactive). Next, `Cc1ccc(C(=O)Nc2ccncc2)cc1S(=O)(=O)N1CCOCC1`: 5.06% (inactive); `CCOc1ccc(CCN2C(=S)N([C@@H](CC(C)C)CN3CCCC3CN3C(=S)NC[C@@H]3Cc3ccc(O)cc3)C[C@@H]2Cc2ccccc2)cc1` (stereo partly specified): -2.29% (inactive); `C[C@H](CO)N1C[C@H](C)[C@@H](CN(C)C(=O)c2ccccc2)OCc2cnnn2CCCC1=O`: 16.3% (inactive).

On to `Oc1ccccc1N=Cc1ccc[nH]1`, for which the inhibition was 16.7% (inactive).

On to `O=C(Nc1ccccc1O)c1ccc([N+](=O)[O-])cc1`, for which the inhibition was 6.91% (inactive).

Regarding `O=C(CN1CCOCC1)Nc1ccc(-c2nc3ccccc3[nH]2)cc1`, the inhibition is 10.7% (inactive). `CC(C)C[C@@H](C(=O)O)N(Cc1cccc(CN([C@@H](CC(C)C)C(=O)O)S(C)(=O)=O)c1)S(C)(=O)=O`: the inhibition was 9.29% (inactive). For `CC1=C(C(=O)Nc2ccccc2C)C2(CCCC2)C(C(N)=O)C(=O)N1` (stereo unspecified) the value was -3.29% (inactive); for `CCOC(=O)c1cnc2c(-c3ccccc3)cnn2c1C`, 8.8% (inactive); for `NC(=O)CSC1=N/C(=C\c2ccco2)C(=O)N1c1ccc(OC(F)F)cc1`, 9.08% (inactive). For `CCNC(=O)CSC1=N/C(=C\c2ccc(O)c(OCC)c2)C(=O)N1c1ccc(OC(F)F)cc1` the value was 7.81% (inactive); for `CCC(C)[C@H](NC(=O)N1CCN(C)CC1)C(=O)OC` (stereo partly specified), 3.84% (inactive). As for `Cc1ccc(C(=O)Nc2cccc(Oc3ccccc3)c2)o1`, the inhibition was 1.9% (inactive). Next, `c1ccc(Cc2nc3ccccc3[nH]2)cc1`: -0.91% (inactive); `c1ccc2[nH]c(CCCCc3nc4ccccc4[nH]3)nc2c1`: 7.39% (inactive); `c1ccc2[nH]c(CCCc3nc4ccccc4[nH]3)nc2c1`: -1.49% (inactive). For the compound `Nc1ccc(C(=O)OCCCc2nc3cc4ccccc4cc3[nH]2)cc1`, the inhibition is 14.4% (inactive).

`Cc1ccc2nc(Cc3ccc(N)cc3)[nH]c2c1`: the inhibition was 6.07% (inactive). For `Nc1ccc(C(=O)OCCCc2nc3ccccc3[nH]2)cc1` the value was 10% (inactive); for `CCOCCCN(C(=O)CCC(=O)Nc1cc(C)on1)C(C(=O)NC(C)(C)C)c1ccccc1Cl` (stereo unspecified), 5.98% (inactive); for `COc1ccc(-c2c(NC(=O)CC(C)C)n(C)c3ccccc3c2=O)cc1OC`, 4.25% (inactive). Next, `Cn1c(COc2ccc([N+](=O)[O-])cc2)nnc1SCC(=O)NCC1CCCO1` (stereo unspecified): 5.87% (inactive); `CCN(CC)CCCNc1nc(-c2ccccc2)nc2ccccc12`: 17.7% (inactive). For `CCN(CC)CCCNc1nc2ccccc2[nH]1` the value was 7.22% (inactive); for `CCCCCC(O)CCCC(=O)O` (stereo unspecified), 7.64% (inactive). On to `CCCCCCCCCCCCCCC(O)C[N+](C)(CCO)CCO` (stereo unspecified), for which the inhibition is 20.8% (inactive). Next, `CCOc1ccc(-n2nc3c(SCCN4CCCC4)nnc(C)c3c2C)cc1`: 10.3% (inactive). For the compound `Oc1ccccc1Cc1c(O)ccc2ccccc12`, the inhibition was 23.7% (inactive).

For `c1ccc2c(c1)ccc1ccccc12`, the inhibition is -3.62% (inactive). As to `COc1ccc2c(c1)S(=O)(=O)c1ccccc1N2`, the inhibition was 11.9% (inactive).

For the compound `c1ccc2c(c1)Nc1cc3ccccc3cc1S2`, the inhibition is 14.6% (inactive). For `COc1ccc(N/C=C2/Sc3ccccc3NC2=O)cc1` the value was 17.3% (inactive).

Consider `FC(F)(F)c1cnc2c(c1)Nc1ccccc1S2`, for which the inhibition is 10.2% (inactive). For the compound `c1ccc2c(c1)Nc1nccnc1S2`, the inhibition is 28.4% (inactive). For `Clc1cc2c(nn1)Nc1ccccc1S2` the value was 6.5% (inactive); for `Cn1c(N)c(C(=O)CSc2nnc(C3CC3)n2Cc2ccccc2)c(=O)[nH]c1=O`, 2.66% (inactive).

On to `N#Cc1ccc(OCC(=O)N2CCN(S(=O)(=O)c3cccc(Cl)c3)CC2)cc1`, for which the inhibition was -0.69% (inactive). Next, `COc1ccc(NC(=O)CN(C)C(=O)/C=C/c2cn(-c3ccccc3)nc2-c2ccc(C)cc2)cc1`: 9.39% (inactive); `CCOC(=O)Cc1csc(NC(=O)c2csc(C)c2)n1`: 9.83% (inactive); `CCOc1ccccc1OCCOCCN1CCN(Cc2ccccc2)CC1`: 26.4% (inactive). For `Cc1cc(OCCN2CCCC2)ccc1[N+](=O)[O-]` the value was 19.6% (inactive). For `Cc1cc(OCCN2CCC(Cc3ccccc3)CC2)ccc1[N+](=O)[O-]` the value was 22% (inactive). Take `O=C(c1ccccc1)c1ccc(OCCOCCN2CCN(Cc3ccccc3)CC2)cc1`: the inhibition was 25.1% (inactive). For `COc1cccc(NS(=O)(=O)c2c(C)nc3sccn3c2=O)c1` the value was 4.23% (inactive). Next, `CCc1cc(C(=O)NCC(c2ccco2)N2CCCCC2)sc1C` (stereo unspecified): 5.34% (inactive); `Cc1cccc(C(=O)OCC(=O)N2CCCCCC2)c1C`: 2.72% (inactive).

As for `CCN(C[C@H]1N[C@@](Cc2ccccc2)(C(=O)OC)[C@H]2C(=O)N(Cc3ccccc3)C(=O)[C@@H]12)C(=O)Nc1ccc(C)cc1`, the inhibition is 4.71% (inactive).

As for `CCOC(=O)c1ccc(NC(=S)N2CCC(C(N)=O)(N3CCCCC3)CC2)cc1`, the inhibition is -1.44% (inactive). For `CCN(CC)CCSc1nc(O)c(Cc2ccccc2)c(=O)n1-c1ccccc1` the value was 2.56% (inactive); for `O=C(CNCCN1CCOCC1)Nc1ccccc1Sc1ccccc1`, 24.9% (inactive); for `Cc1ccc(C(=O)NCCCN2CCOCC2)cc1S(=O)(=O)N1CCCCC1`, 1.84% (inactive). For the compound `Cc1ccc(NC(=O)CN2CCOCC2)cc1S(=O)(=O)N1CCCCC1`, the inhibition was 7.06% (inactive). Consider `CCN1CCN(CC(=O)Nc2ccc(Cl)c(S(=O)(=O)N(C)C)c2)CC1`, for which the inhibition is 28.1% (inactive). As to `Cc1ccccc1NC(=O)C(=O)NCCCN1CCOCC1`, the inhibition is 4.72% (inactive). Next, `CN(C)S(=O)(=O)c1cc(NC(=O)CN2CCOCC2)ccc1Cl`: 2.76% (inactive). For `Cc1ccccc1C(=O)NCC(=O)Nc1ccc(C)c(S(=O)(=O)N2CCCCCC2)c1` the value was -0.01% (inactive); for `Cc1ccc(NC(=O)CCl)cc1S(=O)(=O)N1CCCCCC1`, 4.4% (inactive). For `CC(Oc1cccc(Cl)c1)C(=O)N1CCN(c2ncccn2)CC1` (stereo unspecified) the value was 3.63% (inactive); for `O=C(Nc1ccccc1C(=O)O)c1cc(S(=O)(=O)N2CCOCC2)cs1`, 3.51% (inactive). `Cc1ccc(/C=N/N2CCN(C3c4ccccc4-c4ccccc43)CC2)o1`: the inhibition was 8.36% (inactive).

With `COc1ccc(N2CCN(C(=O)c3cc4c(s3)CCCCC4)CC2)cc1`, the inhibition is 14.7% (inactive).

In the case of `COCCn1c(SCC(=O)N2CCCCCC2)nnc1-c1ccco1`, the inhibition was 3.7% (inactive). For `CCC(CNC(=O)c1c(C)nn(-c2ccccc2)c1Cl)c1ccccc1` (stereo unspecified) the value was -0.7% (inactive); for `Cc1ccc(S(=O)(=O)N2CCCCC2)cc1C(=O)N(C)CCOc1ccccc1`, 8.29% (inactive). In the case of `O=C(Cn1cnc2c(nnn2-c2ccc(F)cc2)c1=O)NCC1CCCO1` (stereo unspecified), the inhibition was 8.9% (inactive). For `Cc1cc(C)n(CCc2nc3c4ccccc4n(CC#N)c(=O)n3n2)n1` the value was 3.22% (inactive); for `COc1cc(-c2csc(CCn3nc(C)cc3C)n2)cc(OC)c1OC`, 4.55% (inactive). Next, `COC(=O)C1CCN(S(=O)(=O)Cc2ccccc2Cl)CC1`: 7.49% (inactive). For `COc1cc2c(cc1OC)C1(CCCC1)CNC2C` (stereo unspecified) the value was 1.49% (inactive); for `COc1cc(OC)c(OC)cc1C#N`, 2.13% (inactive). As for `O=C(Nc1ccc(F)cc1)C(NC1CCCCC1)c1ccccc1` (stereo unspecified), the inhibition was 9.33% (inactive).

Consider `COc1ccc(C2=NS(=O)(=O)N(C)C(C(=O)N3CCCCC3C)=C2)cc1` (stereo unspecified), for which the inhibition was 2.61% (inactive). For `COc1ccc(C(C)C)cc1S(=O)(=O)Nc1ccccn1`, the inhibition is -2.56% (inactive). Take `COc1ccc(N(C(=O)c2ccncc2)S(=O)(=O)c2cccs2)cc1`: the inhibition was 5.29% (inactive). In the case of `COc1ccc(C(=O)N(c2ccc(OC)cc2)S(=O)(=O)c2cccs2)cc1`, the inhibition was 3.2% (inactive).

Take `O=C(Nc1ccc(-c2nc3ccccc3[nH]2)cc1)c1ccc2c(c1)OCO2`: the inhibition was 0.3% (inactive). Turning to `COc1ccccc1C1C2=C(N=C3SCC(=O)N31)c1ccccc1CC2` (stereo unspecified), the inhibition was 7% (inactive).

As for `CCOC(=O)c1cc(-c2ccccc2)nn1CCC#N`, the inhibition is 8.67% (inactive). For the compound `COc1ccc(OCc2nn3c(Cn4cnc5ccccc54)nnc3s2)cc1`, the inhibition is 19.9% (inactive). For `Cc1ccnc(SCc2cn3c(C)cccc3n2)n1`, the inhibition was 0.6% (inactive). For the compound `COc1cc(/C=C/C(=O)OCC(=O)NCCC2=CCCCC2)cc(OC)c1OC`, the inhibition was -10.3% (inactive). As for `COc1ccc(/C=C/C(=O)OCC(=O)NC2CCS(=O)(=O)C2)cc1` (stereo unspecified), the inhibition was -1.92% (inactive). Take `COc1cc(/C=C/C(=O)OCC(=O)NC2CCCCCCC2)ccc1O`: the inhibition was 26.5% (inactive).

For the compound `COc1ccc(/C=C/C(=O)OCC(=O)NCCC2=CCCCC2)cc1OC`, the inhibition is 4.2% (inactive). Next, `COc1cccc(/C=C/C(=O)OCC(=O)NCC2CCCCC2)c1OC`: -1.97% (inactive); `COc1cc(/C=C/C(=O)OCC(=O)NC2CCS(=O)(=O)C2)ccc1OC(F)F` (stereo unspecified): 2.44% (inactive). Turning to `CCCSCCCNC(=O)c1ccc(C)c(NC(=O)C2=C(C)OCCS2)c1`, the inhibition was 6.84% (inactive). Take `CCC(=O)N1C(=O)CCN(C(C)=O)c2ccccc21`: the inhibition was 11.8% (inactive).

Take `COc1cccc(NC(=O)CN(C)C(=O)C(CCSC)NC(=O)c2ccco2)c1` (stereo unspecified): the inhibition is 1.87% (inactive). For the compound `Cc1nn(C)c(=S)[nH]c1=S`, the inhibition was -2.65% (inactive).

On to `O=C(NCc1nc2ccccc2[nH]1)c1cccc(S(=O)(=O)N2CCCCC2)c1`, for which the inhibition is 1.53% (inactive). `Cc1c(C(=O)N/N=C/c2cccnc2)sc(N)c1C#N`: the inhibition was 6.19% (inactive). `COc1cc(/C=N/NC(=O)c2sc(N)c(C#N)c2C)cc(Br)c1O`: the inhibition is 11.7% (inactive). Next, `COc1ccc(C(=O)NC2=Nc3ccccc3N=C(C)C2c2ccccc2)cc1` (stereo unspecified): 0.78% (inactive). Turning to `Nc1cc(N)nc(SCC(=O)N2CCN(S(=O)(=O)c3ccccc3)CC2)n1`, the inhibition is 7.76% (inactive).
